Only some compounds are listed: those with a hit (about 11% of all), similar ones and a draw of the others.
Pf growth 96h = inhibits malaria parasite growth, 96 h. P. falciparum luciferase reporter growth, 96 h. Potency, µM (doses to about 28.7 µM), inactives show at the highest dose activity change, negative = inhibition, usual class: inhibitors. actives 6.9% (n = 320,000); also: % is scaled to controls: 0 for no effect and ±100 for the full control effect
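Readout is luminescence from an integrated firefly luciferase in P. falciparum. Red cells, 2% hematocrit and 0.05% parasitemia final, were cultured with compound through two parasite generations (96 hours) at 37 C, 5% CO2.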
AMA1 RON2 block = inhibitors of Plasmodium falciparum AMA1-RON2 interaction; AID 720542; actives 0.2% (n = 360,000); Potency, µM (series often up to 58.2 µM), for inactives: top-dose activity change, negative = inhibition, usual class: inhibitors; AlphaScreen AMA1-biotinylated RON2 peptide binding;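 also: 0% = vehicle wells and -100% = peptide control; nearly all actives have a fitted effect of over 45% in size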
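AMA1 (3D7) with his tag at 25 nM final met compounds first, then biotinylated RON2 peptide at 25 nM; detection used donor plus acceptor beads, 10 µg/mL apiece, read by AlphaScreen after 30 min at room temperature.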
Pf growth 48h = inhibits P. falciparum growth in the first generation, 48 h; P. falciparum luciferase growth in erythrocytes, 48 h; Potency, µM (titrated, usually from 28.7 µM), inactives show top-dose activity change, negative = inhibition, most hits filed as inhibitors; actives 5.9% (n = 310,000); AID 504832; also: % is scaled to controls: 0 for no effect and ±100 for the full control effect
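First compound was added to culture medium, then infected red cells at 0.1% parasitemia and 2% hematocrit (final). After incubation at 37 C under 5% CO2, luciferase detection reagent was dispensed and light output recorded.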
Sm TGR inh = blocks Schistosoma mansoni thioredoxin glutathione reductase; actives 3% (n = 360,000); AID 485364; Q962Y6; purified TGR, DTNB reduction, TNB absorbance 405 nm; Potency, µM (top dose mostly 114 µM), inactives show top-dose activity change, negative = inhibition, actives largely listed as inhibitors; also: % is scaled to controls: 0 for no effect and ±100 for the full control effect; nearly all actives have a fitted effect of over 60% in size
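TGR 20 nM + NADPH 100 uM (dispensed conc.), cpd preinc 15 min RT; start with NADPH (500 uM addition) then DTNB (15 mM addition). Kinetic TNB absorbance, 405 nm filter. Four-parameter Hill fit across titration.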
NS1 function inh = blocks influenza NS1 protein function; Potency, µM (series often up to 46.1 µM), for inactives: at the highest dose activity, positive = more growth; actives 0.4% (n = 270,000); calls by dose curve; also: actives are rising curves; nearly all actives have a fitted effect of over 50% in size
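Compounds were scored for reversing the slow growth caused by influenza A NS1 in S. cerevisiae, measured by optical density at 600 nm. Assay medium contained 2% galactose at pH 6.0; NS1-free yeast of the same strain were the positive control.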
An asterisk follows results filed as active; u = inconclusive; x = not tested or not shown; [ ] = remark or other dose. Unless noted, calls follow the shape of the dose curve; as a rule, active = well fitted curve in the direction sought with a large enough effect; inconclusive = small, poorly fitted or top-dose-only effect, or another doubt; inactive = no such curve, though single readings can be large; an effect the other way counts as inactive or inconclusive. Potency is read from the fitted curve at half-maximal effect.

SMILES	Pf growth 96h	AMA1 RON2 block	Pf growth 48h	Sm TGR inh	NS1 function inh
COc1ccc(C(=O)OCC(=O)NC2CC2)cc1	x	19.3%	x	x	x
CCCNC(=O)NS(=O)(=O)c1ccc(Cl)cc1	-16.4%	0.0%	11.8%	-18.4%	-0.4%
COc1ccc(Cl)cc1N(C)C(=O)Cc1noc2ccc(C)cc12	x	x	x	4.0%	x
Cc1cc(C)c2oc(=O)cc(CN3CCN(Cc4ccccc4)CC3)c2c1	u	13.7%	11.7µM*	-33.1%	-1.3%
Cc1ccc(C(=O)c2cn(CC(=O)NC3CCCCC3)c3nc(C)ccc3c2=O)cc1	x	x	x	-3.2%	x
O=C(O)c1ccc2c(c1)C(=O)/C(=C/c1ccccc1)C2=O	-27.4%	-0.2%	-13.6%	-10.4%	18.2%
CC1(C(=O)NS(=O)(=O)c2cccc(OC(F)F)c2)CCN1C(=O)CC1CCCC1 (stereo unspecified)	x	-8.0%	x	x	x
Cc1cc(C)cc(N2C(=O)CSC23C(=O)N(Cc2c(F)cccc2Cl)c2ccccc23)c1 (stereo unspecified)	x	x	x	-4.5%	x
Cc1ccc(S(=O)(=O)N(C)C)cc1NC(=O)COc1ccccc1C(=O)Nc1ccccc1	u	-6.4%	11.7µM*	-2.0%	x
Cc1ncc(CO)c2c1Oc1nc(-c3ccccc3)nc(SCC(=O)N3CCOCC3)c1C2	-18.6%	-11.2%	u	31.6µM*	13.6%
COc1ccc(NC(=S)Nc2ccc(S(=O)(=O)N3CCCCC3)cc2)cc1	x	18.0%	x	x	x
O=C(CN1CCN(c2ccccn2)CC1)Nc1cc(C(F)(F)F)ccc1Cl	x	-2.4%	9.28µM*	1.2%	-30.1%
COc1ccc(N/C=C\C(=O)c2ccc(Br)cc2)cc1OC	1.85µM*	-6.9%[2.32 µM]	71.4%	-5.2%	-11.8%
Cc1occc1C(=O)N/N=C/c1c(O)ccc2ccccc12	0.0%	75.0%	2.62µM*	-17.4%	-1.4%
COc1ccc(NC(=O)C2CCCN2S(=O)(=O)c2cccc3cccnc23)c(OC)c1 (stereo unspecified)	10.4µM*	-8.4%	-7.0%	-0.4%	-95.7%
Cc1cccc(N(CC(O)CON=C2c3ccccc3-c3ccccc32)S(C)(=O)=O)c1 (stereo unspecified)	13.1µM*	-6.5%	x	0.2%	12.0%
O=C(O)C1Cc2ccccc2CN1C(=O)c1ccco1 (stereo unspecified)	1.1%	5.4%	-8.9%	u	7.6%
CCCCOc1cccc(C2c3c(oc4ccccc4c3=O)C(=O)N2c2ccccn2)c1 (stereo unspecified)	x	x	x	-7.8%	x
COc1cc(OC)cc(-c2c(C#Cc3ccsc3)c3cc(-c4ccc5c(c4)OCCO5)ccc3n2C)c1	2.62µM*	14.7%	u	-23.0%	x
CCNC(=O)COC(=O)c1cc(C)n(-c2ccccc2)c1C	-1.0%	7.3%	-4.8%	5.4%	x
CCOC(=O)Nc1ccc(OC)c([N+](=O)[O-])c1	-0.2%	4.4%	14.7µM*	-5.0%	x
COc1ccccc1NC(=O)c1ccc(NC(=O)c2ccc(=O)[nH]c2)cc1	u	8.0%	u	-10.6%	x
O=Nc1c(-c2cccc([N+](=O)[O-])c2)nc2ncccn12	-15.0%	x	u	u	-74.9%
COc1cc(/C=C/C(=O)O)cc(S(=O)(=O)Nc2ccc3nc(SC)sc3c2)c1OC	0.5%	0.5%	3.2%	4.7%	x
O=C(Cn1ccnc1[N+](=O)[O-])N(CCO)CCO	x	9.9%	x	x	x
SMILES	Pf growth 96h	AMA1 RON2 block	Pf growth 48h	Sm TGR inh	NS1 function inh
COc1cc(-c2noc(CCC(=O)NC3CCCC3)n2)cc(OC)c1OC	5.1%	12.4%	-12.4%	-2.5%	-10.2%
CN(C)c1ccc(NC(=S)NC(=O)/C=C/c2ccc(Cl)cc2)cc1	265.6%	9.8%	270.4%	-20.1%	18.8%
Cc1ccc(C(=O)NNC(=O)c2csc(N3CCOCC3)n2)s1	1.9%	52.1%	23.5%	2.7%	x
CCOc1ccc(NC(=O)CC2C(=O)N(c3ccc(OC)cc3)C(=O)N2CCc2ccc(OC)c(OC)c2)cc1 (stereo unspecified)	2.2%	-12.7%	u	8.2%	x
CN1C2C=C3C(C#N)=C(N)C(C#N)(C#N)[C@@H](c4cccc(F)c4)[C@@H]3C1CC2 (stereo partly specified)	0.657µM*	7.3%	u	-13.5%	10.7%
O=S1(=O)OC(c2ccc(O)cc2)(c2ccc(O)cc2)c2ccccc21	-6.9%	x	-4.8%	x	-8.1%
COc1ccc(CNCC(O)(c2ccccc2)c2ccc(F)cc2)cc1 (stereo unspecified)	u	19.1%	5.22µM*	-9.4%	-2.1%
Cn1c(=O)c(N)c2c3c(c(Br)ccc31)C(=O)c1ccccc1-2	u	-1.3%	u	12.6µM*	-3.4%
O=c1[nH]c2cc3c(cc2cc1C(c1nnnn1CC1CCCO1)N1CCCC1)OCO3 (stereo unspecified)	u	1.5%	-2.0%	20.1%	-3.4%
CCc1ccc(CNC(=O)CCCN2C(=O)c3cccnc3Oc3ccc(Cl)cc32)cc1	x	x	x	1.9%	x
CCOC(=O)c1cccc(NC(=O)CSc2nnc(-c3ccoc3C)n2CCOC)c1	1.17µM*	-2.0%	-0.3%	-28.9%	-5.4%
COc1cc(-c2nc(CN(C)C(C)c3ccncn3)c(C)o2)ccc1F (stereo unspecified)	34.4%	25.6%	u	31.6µM*	0.7%
Cc1ccn2c(=O)nc(SCC(=O)N3N=C(c4cccs4)CC3c3ccc(F)cc3)nc2c1 (stereo unspecified)	4.65µM*	-4.5%	u	-17.0%	x
CCOc1ccc(NC(=O)c2ccco2)cc1S(=O)(=O)N1CCCC1	u	-12.5%	u	-27.7%	x
CCN(CC(O)CON=C1c2ccccc2-c2ccccc21)S(=O)(=O)c1ccc(C)cc1 (stereo unspecified)	2.33µM*	1.2%	u	19.3%	-32.0%
O=C(CSc1nc(-c2ccc(Cl)cc2)nc2c1Cc1ccccc1O2)N1CCCCC1	x	x	x	4.7%	x
CCCCn1c(=NC(=O)c2ccco2)c(C(=O)OCC)cc2c(=O)n3ccccc3nc21	x	9.1%	u	-23.5%	13.1%
CC(C)(C)c1ccc(COn2c(=O)c(-c3ccco3)[n+]([O-])c3ccccc32)cc1	-27.7%	-4.6%	x	17.8µM*	0.8%
O=C1/C(=C/c2ccc([N+](=O)[O-])cc2)C=C(c2ccccc2)N1c1ccccc1	u	-11.0%	9.3%	0.0%	18.9%
O=C(COC(=O)c1cc(Br)ccc1O)NCCC1=CCCCC1	x	6.7%	x	x	x
CC(C)(C)c1cc(C(=O)N/N=C/c2ccco2)n[nH]1	-13.1%	24.5%	89.0%	-1.8%	5.0%
Fc1ccccc1CNCCc1ccc2c(c1)OCO2	14.8%	-26.8%	29.7%	10µM*	-0.1%
CCCNC(=O)c1nnsc1S(=O)c1ccc(Cl)cc1 (stereo unspecified)	u	-1.5%	u	0.316µM*	x
